Source: PubChem
The list is not random: actives were taken first. Their share in the collection is about 4.1%.
EBV LMP1 NFkB = inhibitors of Epstein-Barr LMP1-induced NF-kappaB reporter; inhibition, % at 12.5 µM; actives 0.69% (n = 350,000); AID 504558; LMP1-induced NF-kappaB luciferase reporter cells, luminescence; in the data active means inhibition above about 41%;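 further: 0% = neutral control wells and 100% = reference inhibitor control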
Peg3 prom inh = inhibitors of Peg3 promoter | HeLa PEG-Prom luciferase reporter, luminescence, overnight | inhibition, % at 20 µM | actives 1.7% (n = 360,000) | AID 588405;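 active means inhibition of at least 50% at 20 µM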
Shn3 3UTR inh = Schnurri-3 reporter inhibition in Clone20 osteoblasts. Clone20 osteoblast Shn3 3'UTR firefly luciferase, 24 h. inhibition, % at 12.5 µM. actives 0.52% (n = 360,000). AID 588674;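 active means mean inhibition of at least 75% with every replicate also reaching 75%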;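 further: 0% = median of neutral control wells and 100% = pilot-screen positive control compound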
TRPM1 prom inh = MITF TRPM1 promoter inhibition in SK-MEL-5 cells; inhibition, % at 12.5 µM; SK-MEL-5 TRPM1 promoter luciferase, 24 h; actives 0.83% (n = 330,000);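 active means mean inhibition across replicates of 60% or more, whatever share of single replicates reaches that level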
TROY signal inh = blocks TROY-dependent signaling in reporter cells. actives 0.98% (n = 360,000). Q293 LMP1-TROYcd NF-kB luciferase reporter, 4 h. inhibition, % at 10 µM;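 active means compounds whose plate-normalised and pattern-corrected inhibition of the luciferase reporter signal at the single screening dose is 50% or more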
TWEAK-Fn14 inh = blocks TWEAK-Fn14 interaction in a reporter cell assay. AID 1159606. actives 2% (n = 360,000). inhibition, % at 10 µM. TWEAK-stimulated Fn14 reporter cells, luciferase luminescence, 8 h; in the data active means inhibition above about 50%
* hit, by the source's call; . = no result given.

SMILES | EBV LMP1 NFkB | Peg3 prom inh | Shn3 3UTR inh | TRPM1 prom inh | TROY signal inh | TWEAK-Fn14 inh
COc1cc(-c2cnc3c(NC=O)cc(-c4ccc(C)cc4)cn23)cc(OC)c1OC | . | -9 | 11 | . | -7 | 1
Cc1ccc(C)c(N2CC(C(=O)O)CC2=O)c1 (stereo not drawn) | 6 | 16 | 0 | 0 | -12 | -2
Cc1ccc(N(C)S(=O)(=O)c2cc(-c3cnc(C4CC4)o3)ccc2C)cc1 | -7 | 36 | 37 | -3 | 56* | 78*
Cc1ccc(C(=O)NNc2ncnc3c2cnn3C)cc1 | -3 | 3 | 7 | -9 | -6 | -22
CC1Sc2ccc(S(=O)(=O)CCC(=O)N3CCc4ccccc43)cc2NC1=O (stereo not drawn) | -13 | 17 | 10 | 3 | 5 | 19
CC1COc2ccccc2N1C(=O)c1ccc(Cl)cc1 (stereo not drawn) | 4 | 13 | 13 | 0 | -3 | 6
O=C(Nc1nc(-c2ccccn2)cs1)C1CC(=O)N(c2ccc3c(c2)OCCO3)C1 (stereo not drawn) | 26 | 13 | 16 | 11 | 20 | 70*
NS(=O)(=O)c1ccc(CCNC(=O)/C=C/c2ccccc2[N+](=O)[O-])cc1 | -8 | 17 | 9 | 3 | 1 | -7
S=C(NCCCc1cnc[nH]1)NCCCN(Cc1ccc(Cl)cc1)c1ccc(Br)cn1 | . | 94* | 29 | . | -3 | -5
C/C(=C\c1ccc2c(c1)OCO2)C1Nc2cccc3cccc(c23)N1 | 2 | -64 | 27 | -4 | -28 | 12
O=C(CCCn1c(=S)[nH]c2cc3c(cc2c1=O)OCO3)N1CCN(c2ccccc2)CC1 | 0 | 15 | 1 | 5 | 8 | 13
O=C1C(=O)c2ccccc2C([O-])=C1[n+]1ccccc1 | -19 | 8 | 12 | 14 | -1 | -3
N#Cc1sc(=O)[nH]c1Cl | -5 | 5 | 16 | -1 | -25 | 0
COc1ccc2c(c1)-c1c(ssc1=S)C(C)(C)N2 | 45* | 4 | 18 | 1 | 50* | 92*
CC(=O)Nc1c(-c2cc(=O)oc3cc(C)ccc23)oc2ccccc12 | . | 15 | -7 | -23 | -4 | -26
Cc1noc(C)c1COc1ccccc1C(=O)NC(C)c1ccc(F)cc1 (stereo not drawn) | -3 | -3 | 11 | -1 | -10 | -5
CC1(C(=O)NCc2ccccc2Br)CCN1C(=O)Cc1ccc(-c2ccccc2)cc1 (stereo not drawn) | . | 24 | 22 | . | 17 | 10
COc1ccc(C(=O)N/N=C/c2cc(Br)ccc2O)cc1OC | 11 | 48 | 91* | 66* | 26 | -42
O=C1C(CO)C(CO)C(CO)C1CO (stereo not drawn) | 1 | 17 | -9 | 1 | 12 | 8
CCCCCCCCCn1c2c(c(=N)c3c1CCC3)CCC2 | 37 | 66* | 65 | 78* | 52* | 46
Fc1ccc(-c2nnc(CN3CCC(c4nc5ccccc5s4)CC3)o2)cc1 | 10 | 5 | 2 | 1 | 23 | 53*
Cc1cc(C)c2cc3c(N)c(C(=O)Nc4c(C)[nH]c(=O)[nH]c4=O)sc3nc2c1 | 12 | 38 | -7 | 30 | 16 | 66*
CC1(C)CC(=O)C(CC2=C(O)CC(C)(C)CC2=O)=C(O)C1 | 66* | -7 | 12 | 1 | -2 | 0
CC(C)Sc1ccccc1C(=O)Nc1ccc2c(c1)n(C)c(=O)n2C | 1 | 8 | 7 | -12 | -3 | 9
COC(=O)C1=C(C)NC(C)=C(C(=O)OCC(C)C)C1c1ccccc1[N+](=O)[O-] (stereo not drawn) | 91* | 33 | 53 | 19 | 33 | 47
SMILES | EBV LMP1 NFkB | Peg3 prom inh | Shn3 3UTR inh | TRPM1 prom inh | TROY signal inh | TWEAK-Fn14 inh
CCc1ccccc1NC(=O)COc1ccc2c(=O)c(Oc3cc(C)ccc3C)coc2c1 | -2 | -220 | 12 | 0 | 56* | 5
CC1CCCN(C(=O)c2cn(-c3ccccc3)nc2-c2cccnc2)C1 (stereo not drawn) | -4 | 19 | -1 | 4 | 0 | -7
COC(=O)N1C(=O)[C@](CC(C)C)(c2ccccc2)N1C(=O)OC | 9 | 37 | -8 | 56 | 2 | 35
COc1ccc(C[C@@H]2OC3(C=CC(=O)C=C3)O[C@H]2Cc2ccc(OC)cc2)cc1 | 79* | 103* | 94* | 100* | 85* | 106*
CS(=O)(=O)c1ccccc1-c1nnc(NC(=O)c2ccc(S(=O)(=O)N3CCCC3)cc2)o1 | -1 | 12 | -1 | 8 | 70* | 4
Cc1ccc(NC(=O)c2cc3ccccc3oc2=N)cc1 | 50* | 43 | 38 | 24 | 38 | 98*
COc1ccc([C@H]2C[C@H](O)[C@@H](n3cc(-c4ccc(F)cc4)nn3)CN2Cc2cccs2)cc1 | 39 | 69* | 43 | . | 38 | 42
Cc1ccc(NC(=O)CCCCCN2C(=O)[C@@H]3Cc4ccccc4CN3C2=O)c(Cl)c1 | -11 | 2 | 19 | 6 | 12 | -5
Cc1cc(C)n2ncc(/C(N)=N/OC(=O)Nc3ccccc3)c2n1 | 4 | 11 | 18 | -13 | -3 | 4
Cc1ccc(-c2csc(NC(=O)C3=NN(c4ccccc4)C(=O)CC3)n2)cc1 | 7 | -4 | 14 | 5 | 17 | 55*
Cc1ccc(NC(=O)CCN2CCN(CCO)CC2)cc1 | 5 | 16 | -2 | -2 | -1 | -2
COC(=O)c1sccc1NC(=O)CSc1ccccc1NS(=O)(=O)c1ccc(Br)cc1 | 2 | 40 | -1 | 3 | 52* | 53*
Cc1ccc2oc(C(F)(F)C(F)F)cc(=O)c2c1 | -1 | 10 | -2 | -4 | 3 | 13
C=CC(=O)Nc1cccc(Oc2ccnc(Nc3ccc(N4CCN(C)CC4)cc3)n2)c1 | 35 | 52* | 66 | 28 | 16 | -7
CCCCCCc1cc2cc(-c3nnc(-c4ccccc4O)o3)c(=O)oc2cc1O | -8 | 36 | 9 | 46 | 43 | 55*
NC(c1ccccc1)c1csc(NC(=O)Nc2ccc(OC(F)(F)F)cc2)n1 (stereo not drawn) | . | 105* | 13 | . | 9 | 8
O=C(c1cc(-c2ccc(Cl)cc2Cl)on1)N1CCCC1 | 5 | -61 | 1 | -7 | 48 | 70*
CC(=O)c1cccc(S(=O)(=O)N2CCC(C(=O)N(C)Cc3ccc(Cl)s3)CC2)c1 | -1 | 29 | 15 | 3 | -1 | -1
C=C1C(=O)OC2C=C(CO)CCC=C(CO)CC(OC(=O)C(C)C)C12 (stereo not drawn) | 9 | 64* | -23 | 30 | -6 | 32
FC(F)(F)c1nnc2c(Sc3ccccc3)nc3ccc(Cl)cc3n12 | -70 | 62* | 5 | 82* | -6 | 53*
CCc1nnc(NC(=O)c2ccc(Cl)c(S(=O)(=O)N3CCc4ccccc43)c2)s1 | -2 | 9 | 6 | -11 | 61* | -9
CNc1nc2cc([N+](=O)[O-])c([N+](=O)[O-])cc2nc1NC | 30 | 4 | 81 | 36 | 27 | 51*
O=C(C1CCCCC1)N1CCN=C1SCc1cccc([N+](=O)[O-])c1 | 11 | 13 | 16 | 10 | 26 | 54*
O=S(=O)(c1ccccc1)N1CCN(c2cc(-c3ccccc3)nc3ncnn23)CC1 | 43* | 14 | 84* | 49 | 32 | 70*
